# Data: the supplement of paper PMC10037445
# Whole data set: some 2,900 compounds, median “NF-kB SEAP reporter activity, fold change vs agonist alone” near 0.99, cut for the highest 2% near 2.6. Only a selection was taken, and the highest values are over-represented in it overall.
# How the values were obtained:
# RAW-Dual [1] = test: NF-kB SEAP reporter activity, fold change vs agonist alone; cytotoxicity flag (confluency mask): not cytotoxic; higher = enhanced NF-kB activity
# Method in brief: (§1)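 After 50 nL of library stock was delivered by pin tool to RAW-Dual macrophages (50,000 cells/well, DMEM, 384-well plates), a PRR agonist was added 1 h later and the plates were kept at 37 °C, 5% CO2. Twenty hours later, IRF was read from supernatant by QuantiLuc luminescence and NF-κB by QuantiBlue absorbance at 620 nm. Reporter activity is stated as fold change over agonist-alone wells. Wells with IncuCyte confluency under 70% of agonist controls in both mask sets were counted as cytotoxic.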
# RAW-Dual [2] = test: NF-kB SEAP reporter activity, fold change vs agonist alone; higher = enhanced NF-kB activity
# Method in brief: as §1
# RAW-Dual [3] = test: NF-kB SEAP reporter activity, fold change vs agonist alone; cytotoxicity flag (confluency mask): cytotoxic (confluency <70% of control); higher = enhanced NF-kB activity
# Method in brief: as §1
# [4] = agonist: ODN 1826 (TLR9) 0.5 ug/mL
# [5] = agonist: Pam2CSK4 (TLR2/6) 0.1 ug/mL
# [6] = agonist: Pam3CSK4 (TLR2/1) 0.1 ug/mL
# [7] = library stock concentration (final ~1000-fold dilution): 10 mM, cytotoxicity flag (confluency mask): not cytotoxic, agonist: Imiquimod (TLR7) […]
# [8] = library stock concentration (final ~1000-fold dilution): 10 mM, cytotoxicity flag (confluency mask): not cytotoxic, agonist: MPLA (TLR4) […]
# [9] = library stock concentration (final ~1000-fold dilution): 10 mM, cytotoxicity flag (confluency mask): cytotoxic (confluency <70% of control), agonist: Imiquimod (TLR7) […]
# [10] = library stock concentration (final ~1000-fold dilution): 10 mM, cytotoxicity flag (confluency mask): cytotoxic (confluency <70% of control), agonist: MPLA (TLR4) […]
smiles,measurement,setting,value
CN(C)CCOC(c1ccccc1)c1ccccc1.Cl (library stock concentration (final ~1000-fold dilution): 10 mM),NF-kB SEAP reporter activity,RAW-Dual [1]; agonist: LPS (TLR4) 0.1 ug/mL,1.27
same,NF-kB SEAP reporter activity,RAW-Dual [1]; [4],0.728
same,NF-kB SEAP reporter activity,RAW-Dual [1]; [5],0.917
same,NF-kB SEAP reporter activity,RAW-Dual [1]; [6],1.1
CN(C)CCOC(c1ccccc1)c1ccccc1.Cl,NF-kB SEAP reporter activity,RAW-Dual [2]; [7],1.39
same,NF-kB SEAP reporter activity,RAW-Dual [2]; [8],0.886
Cn1cc(CC(N)C(=O)O)c2ccccc21 (stereo not drawn) (library stock concentration (final ~1000-fold dilution): 2 mM),NF-kB SEAP reporter activity,RAW-Dual [1]; agonist: LPS (TLR4) 0.1 ug/mL,1.05
same,NF-kB SEAP reporter activity,RAW-Dual [1]; [4],1.22
same,NF-kB SEAP reporter activity,RAW-Dual [1]; [5],1.19
same,NF-kB SEAP reporter activity,RAW-Dual [1]; [6],1.05
Cl.Cn1cc(C(=O)C2CCc3nc[nH]c3C2)c2ccccc21 (stereo not drawn),NF-kB SEAP reporter activity,RAW-Dual [2]; [7],0.775
same,NF-kB SEAP reporter activity,RAW-Dual [2]; [8],0.816
Cn1cc(CC(N)C(=O)O)c2ccccc21 (stereo not drawn),NF-kB SEAP reporter activity,"RAW-Dual [2]; library stock concentration (final ~1000-fold dilution): 2 mM, cytotoxicity flag (confluency mask): not cytotoxic, agonist: Imiquimod (TLR7) […]",0.994
same,NF-kB SEAP reporter activity,"RAW-Dual [2]; library stock concentration (final ~1000-fold dilution): 2 mM, cytotoxicity flag (confluency mask): not cytotoxic, agonist: MPLA (TLR4) […]",1.05
Cl.Cn1cc(C(=O)C2CCc3nc[nH]c3C2)c2ccccc21 (stereo not drawn) (library stock concentration (final ~1000-fold dilution): 10 mM),NF-kB SEAP reporter activity,RAW-Dual [1]; agonist: LPS (TLR4) 0.1 ug/mL,1.01
same,NF-kB SEAP reporter activity,RAW-Dual [1]; [4],0.67
same,NF-kB SEAP reporter activity,RAW-Dual [1]; [5],0.928
same,NF-kB SEAP reporter activity,RAW-Dual [1]; [6],0.877
Cl.Cl.Cn1cc(CNCC2CCN(c3ncc(C(=O)NO)cn3)CC2)c2ccccc21,NF-kB SEAP reporter activity,RAW-Dual [2]; [9],2.52
same,NF-kB SEAP reporter activity,RAW-Dual [2]; [10],2.65
Cl.Cl.Cn1cc(CNCC2CCN(c3ncc(C(=O)NO)cn3)CC2)c2ccccc21 (library stock concentration (final ~1000-fold dilution): 10 mM),NF-kB SEAP reporter activity,RAW-Dual [3]; agonist: LPS (TLR4) 0.1 ug/mL,7.01
same,NF-kB SEAP reporter activity,RAW-Dual [3]; [4],1.95
same,NF-kB SEAP reporter activity,RAW-Dual [3]; [5],1.13
same,NF-kB SEAP reporter activity,RAW-Dual [3]; [6],1.93
COc1ccc(CCC(=O)N(c2nccc3ccccc23)C2CCCNC2)cc1 (stereo not drawn),NF-kB SEAP reporter activity,RAW-Dual [2]; [7],1.07
same,NF-kB SEAP reporter activity,RAW-Dual [2]; [8],1.29
COc1ccc(CCC(=O)N(c2nccc3ccccc23)C2CCCNC2)cc1 (stereo not drawn) (library stock concentration (final ~1000-fold dilution): 10 mM),NF-kB SEAP reporter activity,RAW-Dual [1]; agonist: LPS (TLR4) 0.1 ug/mL,1.05
same,NF-kB SEAP reporter activity,RAW-Dual [1]; [4],0.84
same,NF-kB SEAP reporter activity,RAW-Dual [1]; [5],1.09
same,NF-kB SEAP reporter activity,RAW-Dual [1]; [6],1.08
CS(=O)(=O)c1cccc(CC(NC(=O)c2c(Cl)cc3c(c2Cl)CCN(C(=O)c2ccc4ccoc4c2)C3)C(=O)O)c1 (stereo not drawn) (library stock concentration (final ~1000-fold dilution): 10 mM),NF-kB SEAP reporter activity,RAW-Dual [1]; agonist: LPS (TLR4) 0.1 ug/mL,0.994
same,NF-kB SEAP reporter activity,RAW-Dual [1]; [4],1
same,NF-kB SEAP reporter activity,RAW-Dual [1]; [5],1.03
same,NF-kB SEAP reporter activity,RAW-Dual [1]; [6],0.941
CS(=O)(=O)c1cccc(CC(NC(=O)c2c(Cl)cc3c(c2Cl)CCN(C(=O)c2ccc4ccoc4c2)C3)C(=O)O)c1 (stereo not drawn),NF-kB SEAP reporter activity,RAW-Dual [2]; [7],0.947
same,NF-kB SEAP reporter activity,RAW-Dual [2]; [8],1.04
O=[N+]([O-])c1ccc(S(=O)(=O)N2CCN(c3ccnc4cc(Cl)ccc34)CC2)c([N+](=O)[O-])c1,NF-kB SEAP reporter activity,RAW-Dual [2]; [9],0.787
same,NF-kB SEAP reporter activity,RAW-Dual [2]; [10],0.37
O=[N+]([O-])c1ccc(S(=O)(=O)N2CCN(c3ccnc4cc(Cl)ccc34)CC2)c([N+](=O)[O-])c1 (library stock concentration (final ~1000-fold dilution): 10 mM),NF-kB SEAP reporter activity,RAW-Dual [3]; agonist: LPS (TLR4) 0.1 ug/mL,0.384
same,NF-kB SEAP reporter activity,RAW-Dual [3]; [4],0.333
same,NF-kB SEAP reporter activity,RAW-Dual [3]; [5],0.229
same,NF-kB SEAP reporter activity,RAW-Dual [3]; [6],0.196
COc1cccc(NC(=O)/C=C/c2ccc(Cl)cc2)c1 (library stock concentration (final ~1000-fold dilution): 10 mM),NF-kB SEAP reporter activity,RAW-Dual [1]; agonist: LPS (TLR4) 0.1 ug/mL,1.18
same,NF-kB SEAP reporter activity,RAW-Dual [1]; [4],0.828
same,NF-kB SEAP reporter activity,RAW-Dual [1]; [5],0.682
same,NF-kB SEAP reporter activity,RAW-Dual [1]; [6],0.711
Cn1cc(/C=C/C(=O)c2cccc(F)c2)cc1/C=C/C(=O)NO (library stock concentration (final ~1000-fold dilution): 10 mM),NF-kB SEAP reporter activity,RAW-Dual [1]; agonist: LPS (TLR4) 0.1 ug/mL,1.26
same,NF-kB SEAP reporter activity,RAW-Dual [1]; [4],0.787
same,NF-kB SEAP reporter activity,RAW-Dual [1]; [5],0.605
same,NF-kB SEAP reporter activity,RAW-Dual [1]; [6],0.528
O=C(/C=C/c1cccc(S(=O)(=O)Nc2ccccc2)c1)NO (library stock concentration (final ~1000-fold dilution): 10 mM),NF-kB SEAP reporter activity,RAW-Dual [3]; agonist: LPS (TLR4) 0.1 ug/mL,5.83
same,NF-kB SEAP reporter activity,RAW-Dual [3]; [4],2.3
same,NF-kB SEAP reporter activity,RAW-Dual [3]; [5],0.848
same,NF-kB SEAP reporter activity,RAW-Dual [3]; [6],1.76
Cn1cc(/C=C/C(=O)c2cccc(F)c2)cc1/C=C/C(=O)NO,NF-kB SEAP reporter activity,RAW-Dual [2]; [7],0.803
same,NF-kB SEAP reporter activity,RAW-Dual [2]; [8],1.06
O=C(/C=C/c1cccc(S(=O)(=O)Nc2ccccc2)c1)NO,NF-kB SEAP reporter activity,RAW-Dual [2]; [9],2.39
same,NF-kB SEAP reporter activity,RAW-Dual [2]; [10],2.58
COc1cccc(NC(=O)/C=C/c2ccc(Cl)cc2)c1,NF-kB SEAP reporter activity,RAW-Dual [2]; [7],1.02
same,NF-kB SEAP reporter activity,RAW-Dual [2]; [8],1.04
CC(=O)Oc1cc2c(s1)CCN(C(C(=O)C1CC1)c1ccccc1F)C2.Cl (stereo not drawn) (library stock concentration (final ~1000-fold dilution): 10 mM),NF-kB SEAP reporter activity,RAW-Dual [1]; agonist: LPS (TLR4) 0.1 ug/mL,0.766
same,NF-kB SEAP reporter activity,RAW-Dual [1]; [4],0.821
same,NF-kB SEAP reporter activity,RAW-Dual [1]; [5],0.958
same,NF-kB SEAP reporter activity,RAW-Dual [1]; [6],0.688
CC(=O)Oc1cc2c(s1)CCN(C(C(=O)C1CC1)c1ccccc1F)C2.Cl (stereo not drawn),NF-kB SEAP reporter activity,RAW-Dual [2]; [8],0.869
C=CC(=O)N1CC/C(=C\c2ccc(F)c([N+](=O)[O-])c2)C(=O)/C(=C/c2ccc(F)c([N+](=O)[O-])c2)C1 (library stock concentration (final ~1000-fold dilution): 10 mM),NF-kB SEAP reporter activity,RAW-Dual [1]; agonist: LPS (TLR4) 0.1 ug/mL,0.222
same,NF-kB SEAP reporter activity,RAW-Dual [1]; [4],0.198
same,NF-kB SEAP reporter activity,RAW-Dual [1]; [5],0.0699
same,NF-kB SEAP reporter activity,RAW-Dual [1]; [6],0.144
C=CC(=O)N1CC/C(=C\c2ccc(F)c([N+](=O)[O-])c2)C(=O)/C(=C/c2ccc(F)c([N+](=O)[O-])c2)C1,NF-kB SEAP reporter activity,RAW-Dual [2]; [7],0.151
same,NF-kB SEAP reporter activity,RAW-Dual [2]; [8],0.267
CC1CNC(=O)c2cnn3ccc(nc23)NC(C)c2cc(F)ccc2O1 (stereo not drawn),NF-kB SEAP reporter activity,RAW-Dual [2]; [7],0.753
same,NF-kB SEAP reporter activity,RAW-Dual [2]; [8],0.916
